Results on 89 compounds are retold here after PubChem BioAssay AID504810 (National Center for Advancing Translational Sciences (NCATS), 2011).

The campaign covered roughly 330,000 compounds. About 670 (0.2%) were called active. The entries come from a sample that favours actives as a whole. Values without a mark were called inactive.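 The calls were made as follows: active = activity change below a set negative limit, meaning inhibition stronger than a set level (cut at about -70% in these data); inconclusive = activity change between two set negative limits; inactive = the rest.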
% is scaled to controls: 0 for no effect and ±100 for the full control effect.

The target in the assay is Thyrotropin receptor (Homo sapiens) (UniProt P16473). Put plainly: Antagonists of the Thyroid Stimulating Hormone Receptor: HTS campaign. The note with it: TSHR-expressing cells, TSH-stimulated cAMP HTRF, 2 h; at 11.5 µM; stronger effect = lower value. The text has this: The thyroid-stimulating hormone receptor (TSHR) is a member of the 7 trans-membrane-spanning receptor (7TMR) family of cell surface receptors. TSHR-mediated hyperthyroidism is important in thyroid pathology. The development of small molecule antagonists of TSHR may lead to therapeutic approaches for TSHR-mediated hyperthyroidism caused by constitutively activating mutations or stimulating auto-antibodies associated with Graves' disease. Graves' disease is the leading cause of hyperthyroidism and is caused by autoantibodies that stimulate TSHR (TsAbs) causing thyroid growth and unregulated overproduction of thyroid hormones and existing treatments have liabilities (agranulocytosis). In addition, TSHRs are known to be expressed in multiple extrathyroidal tissues including bone, brain, kidney, testis, fat and cells of the immune system but the role of the TSHR in these tissues is not clear. Therefore, TSHR antagonists/inverse agonists could be used as probes of extrathyroidal TSHR function. Finally, TSHR inverse agonists, which are a subclass of antagonists that inhibit agonist-independent (or basal or constitutive) TSHR signaling, could be used to inhibit TSH-independent signaling in patients with recurrent or metastatic thyroid cancer who are receiving thyroid hormone to suppress TSH. In collaboration between scientist from the NCGC and the NIDDK, a miniaturized HTRF high-throughput screen was developed. It's a cell based assay, where an anti cAMP antibody contains a fluorescent cryptate tag (excitation 337 nm; emission 620 nm) and the acceptor is cAMP-d2 (excitation 620 nm; emission 665 nm). When antibody and cAMP-d2 interact and are excited by a 337 nm light, a FRET occurs resulting in emission at 665 nm. The assay is competition between cAMP-d2 and cAMP (from the cell lysate). The homogeneous protocol allows for one step dispense after stimulation that is automation friendly. NIH Chemical Genomics Center [NCGC] NIH Molecular Libraries Probe Centers Network [MLPCN] MLPCN Grant: MH090855-01 Assay Submitter (PI): Marvin Gerhengorn
Sequence of Thyrotropin receptor (Homo sapiens) (P16473 whole entry, looked up): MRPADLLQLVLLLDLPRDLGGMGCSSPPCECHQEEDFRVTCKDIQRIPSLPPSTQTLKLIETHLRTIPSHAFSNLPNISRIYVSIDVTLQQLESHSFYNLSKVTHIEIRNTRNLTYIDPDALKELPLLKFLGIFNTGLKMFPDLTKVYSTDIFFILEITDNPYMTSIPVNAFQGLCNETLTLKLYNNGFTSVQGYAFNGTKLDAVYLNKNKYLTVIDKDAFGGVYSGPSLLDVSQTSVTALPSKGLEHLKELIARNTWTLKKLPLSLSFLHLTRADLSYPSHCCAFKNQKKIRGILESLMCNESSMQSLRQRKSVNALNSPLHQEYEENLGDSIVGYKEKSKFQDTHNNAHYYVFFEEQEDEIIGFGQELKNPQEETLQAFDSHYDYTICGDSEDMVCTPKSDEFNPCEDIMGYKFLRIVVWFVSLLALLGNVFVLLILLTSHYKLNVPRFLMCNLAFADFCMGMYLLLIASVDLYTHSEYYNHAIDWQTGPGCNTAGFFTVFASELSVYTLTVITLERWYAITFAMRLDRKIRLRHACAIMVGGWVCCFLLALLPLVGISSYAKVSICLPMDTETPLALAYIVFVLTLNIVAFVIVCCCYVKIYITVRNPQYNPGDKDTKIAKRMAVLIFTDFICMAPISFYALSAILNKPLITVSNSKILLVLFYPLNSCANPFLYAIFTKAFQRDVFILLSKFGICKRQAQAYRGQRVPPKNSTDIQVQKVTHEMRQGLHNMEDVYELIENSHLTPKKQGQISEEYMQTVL
1. 3ul of 200 TSHR freshly harvested cells/well are dispensed into a 1536 TC-treated white solid bottom plate. 2. Through pintool addition, 23nl of compounds and control in 100% DMSO are added to the plate. 3. Then 1ul of EC80 TSH (4nM final) is added to the plate. 4. Assay is incubated at 37 deg C for 2 hours. 5. 2ul of cAMP antibody diluted 1:20 in lysis buffer is added. 6. Immediately following, 2ul of d2 diluted 1:20 in HBSS is added seperately. 7. The assay is incubated for 30 minutes at ambient room temperature. 8. The result is obtained by using a ViewLux read-out with HTRF settings.
Background: In TR-FRET formats the signal depends on donor and acceptor labels being close together.
`Cc1cc(C(=O)N/N=C/c2cc([N+](=O)[O-])cc(C)c2O)n[nH]1`: the activity change, negative = inhibition was 13.9%. For `NC(=O)c1ccc(Nc2ccc3nonc3c2[N+](=O)[O-])cc1` the value was 27.6%; for `N#Cc1nc(Cc2cccc3ccccc23)oc1NCc1ccc2c(c1)OCO2`, -94.7% (active). Then `COc1cc(OC)cc(C(=O)NNC(=O)CNC(=O)c2ccc(Br)o2)c1`, with -4.32%; and `CCCCC(C(=O)NC(C)(C)C)N(Cc1ccccc1)C(=O)c1snc(C(N)=O)c1N` (centres undefined), with -2.07%; and `Cc1cccc(N2CCC(NCc3c(C(=O)N4CCCCC4)nc4c(C)cccn34)CC2)c1`, with 4.5%. For `CCc1nn(CC(=O)N2CCN(c3cc(C)ccc3C)CC2)c(=O)c2cc3occc3n12` the value was 12.8%; for `O=C(CC(O)(C(F)(F)F)C(F)(F)F)Nc1ccc(Cl)c(Cl)c1`, -74.6% (active). Take `CN(C)c1ccc(S(=O)(=O)NCC(=O)NCC2CCCCC2)cc1[N+](=O)[O-]`: the activity change, negative = inhibition is 6.75%. Then `CCOC(=O)C1(Cc2ccccc2C)CCCN(C(=O)CN2C(=O)CSC2=O)C1` (centres undefined), with 28.6%.

Take `C[C@H](NC(=O)c1nc[nH]c1C(=O)NCC(=O)OC(C)(C)C)C(=O)OCc1ccccc1`: the activity change, negative = inhibition was -7.53%. Then `CCCCn1c(N)c(N(CCOC)C(=O)COc2c(C)cccc2C)c(=O)[nH]c1=O`, with -0.316%; and `O=C(CN1C(=O)CSC1=O)N1CCCC(Nc2ccc(F)cc2)C1` (centres undefined), with -1.23%; and `COc1ccc(C(=O)NCC2CCCN2S(=O)(=O)c2cccs2)cc1OC` (centres undefined), with 4.47%. Take `CCCCN(C(=O)c1ccc2ccccc2c1)c1c(N)n(CCCC)c(=O)[nH]c1=O`: the activity change, negative = inhibition was -8.5%.

On to `O=[N+]([O-])c1cc(Br)c(O)c(/C=N/Nc2nc3ccccc3s2)c1`, for which the activity change, negative = inhibition was -87.3% (active).

`CCN(CC)C(=O)CSC1c2ccccc2C(=O)N1c1ccccc1` (centres undefined): the activity change, negative = inhibition was 4.85%. With `Cc1cc(CNC(=O)c2cccc([N+](=O)[O-])c2)c2ccccc2n1`, the activity change, negative = inhibition is -9.8%. On to `CNC(=S)N1CCC(NC(=O)C(Cc2ccc(F)cc2)NC(C)=O)CC1` (centres undefined), for which the activity change, negative = inhibition was -6.46%.

`CCOc1ccc(N(CC(=O)NCCc2ccc(F)cc2)S(=O)(=O)c2ccccc2)cc1`: the activity change, negative = inhibition was -7.25%. Then `CCn1ccnc1CNC(=O)CC1C(=O)NCCN1CCCc1ccccc1` (centres undefined), with 8.41%; and `Cc1ccsc1C(=O)OCC(=O)Nc1cccc(F)c1`, with -3.82%. Then `CSc1cccc(NC(=O)CN2C(=O)COc3ccc(S(=O)(=O)N4CCOCC4)cc32)c1`, with -134% (active); and `CC1(c2ccc3ccccc3c2)NC(=O)N(CC(N)=O)C1=O` (centres undefined), with -6.17%; and `Cc1cc(C)c2c(-c3ccc(F)cc3)c(C#N)c(=O)n(C)c2n1`, with -4.99%. For `CCc1nonc1NC(=O)c1oc2ccc(Cl)cc2c1C` the value was 3.96%.

Regarding `CC(=O)N=c1ncn(CC(COC(C)=O)OC(C)=O)c2nc[nH]c12` (centres undefined), the activity change, negative = inhibition was -10.8%. For `CS(=O)(=O)N(CC(=O)Nc1ccc(Cl)c(Cl)c1)C1CCCCC1` the value was 15.8%. Then `C=CCc1ccccc1OCC(O)CN1CCN(CCO)CC1` (centres undefined), with 3.81%; and `Cc1cc2occ(CC(=O)NNC(=O)c3ccccc3F)c2cc1C`, with 3.48%. With `Cc1ccc(N(CCC(=O)O)S(=O)(=O)c2cccc(C(F)(F)F)c2)cc1`, the activity change, negative = inhibition was 22.4%.

As to `O=C(COC(=O)COc1cccc(F)c1)NCC1CCCCC1`, the activity change, negative = inhibition is 8.58%.

`CCOc1ccc(NC(=O)c2ccccc2NS(C)(=O)=O)cc1`: the activity change, negative = inhibition was 5.45%. For `CC(Sc1nncs1)C(=O)NCc1ccc2c(c1)OCO2` (centres undefined) the value was 18.9%; for `Cc1cc(C)n2nc(C(=O)OC(C)C(=O)c3cc(C)c(C)cc3C)nc2n1` (centres undefined), 23.5%. Then `CCCCCCCCc1c(O)nc(-n2[nH]c(C)c(CCO)c2=O)[nH]c1=O`, with 7.75%; and `C=CC1(C)CC(=O)C2(O)C(C)(O1)C(OC(C)=O)C(O)C1C(C)(C)CCC(O)C12C` (centres undefined), with 107%. For `CCOc1ccc(N(CC(=O)NC2CCCCCC2)S(=O)(=O)c2c(C)[nH]c(=O)[nH]c2=O)cc1` the value was -10.6%. On to `O=C(CO/N=C/c1ccc(OC(F)F)cc1)NCc1ccc(F)cc1`, for which the activity change, negative = inhibition is -73.2% (active). Regarding `COc1cc(OC)c(S(=O)(=O)Nc2ccccc2C(=O)O)cc1S(=O)(=O)Nc1ccccc1C(=O)O`, the activity change, negative = inhibition is -2.52%. For `Cc1ccc(S(=O)(=O)c2c[nH]c3ccc(Cl)cc3c2=O)cc1`, the activity change, negative = inhibition was -9.54%. On to `Cc1sc2ncn(CC(=O)NCCCC(=O)NCc3ccc(F)cc3)c(=O)c2c1C`, for which the activity change, negative = inhibition was -97.7% (active).

Regarding `Cc1ccc(S(=O)(=O)NCCCn2ccnc2)cc1C(=O)NC(C)C`, the activity change, negative = inhibition is -0.615%. As to `c1n[nH]c(NCc2ccc3c(c2)OCO3)n1`, the activity change, negative = inhibition is 5.91%. Then `COc1ccc(S(=O)(=O)N2CCN(C)CC2)c(C)c1`, with -0.476%.

Consider `O=C(Cc1c(F)cccc1Cl)Nc1ncc([N+](=O)[O-])s1`, for which the activity change, negative = inhibition is -13.2%. For `O=C(O)CCn1cc(/C=C/C(=O)c2ccc(Cl)cc2)c(-c2cccc(Br)c2)n1` the value was -11.6%; for `O=C(CSc1ncn[nH]1)Nc1nc(-c2cccc([N+](=O)[O-])c2)cs1`, 7.62%. Then `CCOc1ccc(C(CC(=O)O)NC(=O)C23CC4CC(CC(C4)C2)C3)cc1OC` (centres undefined), with -4.83%; and `O=C(NCc1ccccc1Cl)C1CCCO1` (centres undefined), with -3.41%. Then `CC12CCC(C(=O)N(NC(=O)c3ccccc3O)C1=O)C2(C)C` (centres undefined), with 68.7%.

Take `CCOCCCNC(=O)C(NC(=O)c1ccccc1O)c1ccccc1` (centres undefined): the activity change, negative = inhibition is 1.46%. For `CCO[C@@H]1OC(C(=O)NCc2nc3ccccc3[nH]2)=C[C@H](C2CCCCC2)[C@H]1CCCO`, the activity change, negative = inhibition is -6.97%. On to `O=C1NC2(CCCCCC2)C(=O)N1CCS(=O)(=O)Oc1ccccc1`, for which the activity change, negative = inhibition was -2.81%.

Regarding `Cc1ccc(SCC(=O)c2cc(C)c(OC(=S)N(C)C)c(C)c2)cc1`, the activity change, negative = inhibition is -25%. Then `COCCCn1c(Cc2csc(Nc3cccc(Cl)c3)n2)nnc1SCC(=O)OC1CCCCC1`, with -4.53%. For `CN1CCCc2cc(C#N)c(=O)[nH]c21` the value was 4.52%; for `O=C(CN(C(=O)CCC(=O)Nc1nccs1)c1ccc(F)cc1)NCc1ccc2c(c1)OCO2`, 21.9%; for `CC(C)Cn1c(=O)c2ccccc2n2c(CCC(=O)NCc3ccccn3)nnc12`, 3.77%. For `COc1ccc(CC(=O)N/N=C/c2cc([N+](=O)[O-])cc(Br)c2O)cc1` the value was 1.63%; for `COc1cc([N+](=O)[O-])cc([N+](=O)[O-])c1NC(=O)N1CCOCC1`, -0.913%.

Take `Cc1ccnc(NS(=O)(=O)c2ccc(NC(=O)c3oc4ccc(F)cc4c3C)cc2)n1`: the activity change, negative = inhibition is 4.87%. Then `NC(=O)C1(N2CCCCC2)CCN(C(=O)c2ccc(C#Cc3ccccc3)o2)CC1`, with -75.1% (active). Then `OCC(O)CN(c1ccccc1)c1ccccc1` (centres undefined), with 3.75%; and `COc1ccc(NC(=O)CN2C(=O)COc3ccc(S(=O)(=O)N4CCOCC4)cc32)cc1`, with -2.02%; and `COc1ccc(N(CC(=O)NCc2ccc(F)cc2)C(=O)CCC(=O)Nc2nccs2)cc1`, with -77.8% (active). For `CC1CCCCC1NC(=O)CO/N=C/c1ccc(OC(F)F)cc1` (centres undefined) the value was -11.3%; for `COc1cccc(CNC(=O)c2nnn(CC(=O)Nc3cc(C)ccc3C)c2N)c1`, 4.35%; for `CCNC(=O)N1CCN(S(=O)(=O)c2ccc3c(c2)OCCCO3)CC1`, 13%. On to `CCN1C(=S)N[C@@H](c2cccc(C(F)(F)F)c2)C(C(=O)OC)=C1C`, for which the activity change, negative = inhibition was 0.624%. For `Cc1ccc(S(=O)(=O)n2cnc3ccccc32)c(C)c1` the value was 2.16%; for `Cc1csc(NC(=O)CSc2nc(=O)n(CCCN(C)C)c3c2CCC3)n1`, -6.64%; for `CC/C(=N/Nc1ccccc1)c1cnnc(SC)n1`, -5.85%.

In the case of `COc1ccc(NC(=O)CSc2nnc(Cc3ccccc3)c(=O)n2N)cc1`, the activity change, negative = inhibition was 7.33%. As for `COc1cccc(CCNC(=O)COc2cccc3c2OC(C)(C)C3)c1`, the activity change, negative = inhibition was -10.3%. Then `O=C(CNC(=O)c1cc(=O)[nH]c2ccccc12)Nc1ccc(F)c(F)c1`, with 1.67%. Then `CCOc1ccc(/C=N/OCC(=O)NCc2cccs2)cc1`, with -4.83%; and `CCNC(=O)NC(=O)C(C)OC(=O)C1CCN(S(=O)(=O)c2ccccc2F)CC1` (centres undefined), with 15.3%; and `Cc1nc2nc(CSc3nc4ccccc4s3)cc(=O)n2[nH]1`, with -15%. On to `CC(NC(=O)COC(=O)CCC(=O)c1ccc(Cl)cc1)c1ccccc1` (centres undefined), for which the activity change, negative = inhibition is -10.7%.

As for `CCN(/N=C/c1ccc(N(C)C)cc1)c1nc2ccccc2[nH]1`, the activity change, negative = inhibition is -6.71%. Take `O=C(Nn1c(SCc2ccc([N+](=O)[O-])cc2)nc2ccccc2c1=O)c1ccc(F)cc1`: the activity change, negative = inhibition is -74.2% (active). For `COc1ccc(-n2cnnc2SCC(=O)Nc2cccc([N+](=O)[O-])c2)cc1` the value was -5.22%; for `O=C(CSc1nc(-c2ccccc2)cs1)Nc1cccc([N+](=O)[O-])c1`, -78.8% (active); for `CCCn1c(=O)c2[nH]c(-c3ccc(OCC(=O)NCCN)cc3)nc2n(CCC)c1=O`, 26.4%. For the compound `CCC1SC2=NCCN2C1(O)c1ccc(Cl)cc1` (centres undefined), the activity change, negative = inhibition is 6.43%. Then `COc1ccc(/C=C/C(=O)OCC(=O)NC2CCCCCC2)cc1OC`, with -8.81%; and `Nc1ncnc2c1c(I)cn2[C@@H]1C[C@H](N)[C@@H](O)[C@H]1O`, with -18%. Then `COCCn1c(Cc2cccn2C)nnc1SCC(=O)Nc1nccs1`, with 4.54%.
